Reference: PubChem BioAssay (Tox21)
Unmarked numbers belong to inactive results. Inconclusive results are not listed. Where a call stands in place of a potency, no number is given. The source made the active and inactive calls. Unless noted, calls come from the whole dose curve; as a rule, active = well fitted curve in the direction sought with a large enough effect in the repeat runs; inconclusive = weak or mixed curves; inactive = no such curve, though single readings can be large; an effect the other way counts as inactive or inconclusive.

What was measured:
[1] = qHTS assay for small molecule agonists of the p53 signaling pathway (AID 651631; calls by dose curve; note: nearly all actives have a fitted effect of over 15% in size)
Summary of the method: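 Stably transfected HCT-116 cells (beta-lactamase behind p53 response elements) get compounds after a 5 h settling period; 16 h later at 37 °C, FRET substrate is loaded and fluorescence read after 2 h.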

[2] = qHTS assay for small molecules that induce genotoxicity in human embryonic kidney cells expressing luciferase-tagged ATAD5 (AID 651632); note: nearly all actives have a fitted effect of over 15% in size; note: potency is the fitted concentration of half-maximal effect
Summary of the method: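 Reporter cells (HEK293T) express luciferase-tagged ATAD5, a protein that accumulates after DNA damage. Treat 16 hr at 37C/5% CO2, add Amplite, wait 30 min at RT, and read luminescence.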

[3] = qHTS assay for small molecule agonists of the p53 signaling pathway - cell viability (AID 651633; calls by dose curve;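 note: p53RE-bla HCT reporter cells with a stable beta-lactamase p53 reporter; series mostly up to about 83 µM; nearly all actives have a fitted effect of over 30% in size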)
Summary of the method: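 p53RE-bla cells were treated with compound for 16 hours at 37 C. Cytotoxicity was then measured as CellTiter-Glo luminescence after 30 min at room temperature.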

[4] = qHTS assay for small molecules that induce genotoxicity in human embryonic kidney cells expressing luciferase-tagged ATAD5 - cell viability (AID 651634; calls by dose curve; note: nearly all actives have a fitted effect of over 25% in size)
Summary of the method: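 Seeding of 2,000 HEK293T ATAD5-luciferase cells per well preceded pin-tool compound transfer. Plates sat 15.5 hr at 37C under 5% CO2, then fluorescence was read after 30 min with CellTiter-Fluor.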

[5] = qHTS assay for small molecule disruptors of the mitochondrial membrane potential - cell viability (AID 720634; calls by dose curve; note: nearly all actives have a fitted effect of over 20% in size; note: potency is the fitted concentration of half-maximal effect)
Summary of the method: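 Measuring cytotoxicity alongside mitochondrial potential, the screen quantified ATP by luminescence in HepG2 cells after 1 hr compound incubation and a 30 min room-temperature CellTiter-Glo step.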

[6] = qHTS assay to test for compound auto fluorescence at 590 nm (red) in HepG2 cells (AID 720674)
Summary of the method: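 Fluorescence at 590 nm emission following 540 nm excitation was recorded from HepG2 wells one hour after compound transfer, with DMSO-only wells as vehicle and Rose Bengal sodium equivalency as the scale.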

[7] = qHTS assay to test for compound auto fluorescence at 535 nm (green) in HepG2 cells (AID 720675)
[8] = qHTS assay to test for compound auto fluorescence at 460 nm (blue) in HEK293 cells (AID 720678)
Summary of the method: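 HEK293 cells (2,000/well, medium with 10% dialyzed FBS) attached 4-5 hr, then exposed to compound overnight at 37C, 5% CO2. Blue fluorescence read at 405/460 nm, with triamterene as reference fluorophore.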

[9] = qHTS assay to test for compound auto fluorescence at 590 nm (red) in HEK293 cells (AID 720679)
Summary of the method: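 HEK293 cells (2,000/well, 10% dialyzed FBS) attached 4-5 hr, then dosed with compound or DMSO and incubated overnight at 37C, 5% CO2. Red fluorescence read at 540/590 nm, Rose Bengal sodium as reference fluorophore.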

[10] = qHTS assay to test for compound auto fluorescence at 535 nm (green) in HEK293 cells (AID 720680)
[11] = qHTS assay to test for compound auto fluorescence at 590 nm (red) in HEK293 cell free culture (AID 720683)
Summary of the method: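 Cell-free wells of DMEM with 10% FBS received compound, and intrinsic fluorescence was read at excitation/emission 540/590 nm. Values expressed as equivalence to Rose Bengal sodium.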

[12] = qHTS assay to test for compound auto fluorescence at 590 nm (red) in HepG2 cell free culture (AID 720684)
Summary of the method: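 Compound was pinned into wells holding MEM with 10% FBS and no cells, and red fluorescence was read at Ex/Em 540/590 nm. Signal is expressed as auto fluorescence equivalency relative to Rose Bengal sodium.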

[13] = qHTS assay to test for compound auto fluorescence at 460 nm (blue) in HepG2 cell free culture (AID 720685)
Summary of the method: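 Compound (23 nL) or DMSO pinned into cell-free MEM with 10% FBS; blue fluorescence read at 405/460 nm excitation/emission, expressed as auto-fluorescence equivalency to triamterene.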

[14] = qHTS assay to test for compound auto fluorescence at 535 nm (green) in HepG2 cell free culture (AID 720686)
[15] = qHTS assay to test for compound auto fluorescence at 460 nm (blue) in HepG2 cells (AID 720687)
Summary of the method: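 HepG2 cells in MEM with 10% FBS, attached overnight at 37 C, were exposed to compound or DMSO for 1 hr at 37 C, 5% CO2. Blue fluorescence was read at 405/460 nm, with triamterene as reference fluorophore.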

[16] = biological target: Glucocorticoid receptor (Homo sapiens) (UniProt P04150); assay: qHTS assay to identify small molecule agonists of the glucocorticoid receptor (GR) signaling pathway (AID 720691; active = well fitted activation curve with a large enough effect in the signal ratio in the repeat runs, not every such curve was filed as active; the % refers to the signal ratio)
Summary of the method: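 Reporter read-out: fluorescence intensity following 2 h room-temperature LiveBLAzer B/G FRET substrate loading. Prior step: GR-bla HeLa cells held 4 h, then treated 18 h at 37 C.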

[17] = biological target: Glucocorticoid receptor (Homo sapiens) (UniProt P04150); assay: qHTS assay to identify small molecule antagonists of the glucocorticoid receptor (GR) signaling pathway (AID 720692; active = well fitted inhibition curve with a large enough effect in the signal ratio in the repeat runs, not every such curve was filed as active; the % refers to the signal ratio)
Summary of the method: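 Dexamethasone (5 nM final) stimulated a stably integrated GRE-beta-lactamase reporter in HeLa cells during 18 h co-incubation with compounds; signal was quantified as fluorescence intensity of B/G FRET substrate after 2 h.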

[18] = qHTS assay to test for compound auto fluorescence at 535 nm (green) in HEK293 cell free culture (AID 720682)
Summary of the method: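 Using fluorescein as calibrant, autofluorescence was quantified at 485/535 nm in cell-free DMEM containing 10% FBS after pintool addition of compound or vehicle.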

Sequence of Glucocorticoid receptor (Homo sapiens) (P04150 whole entry, looked up): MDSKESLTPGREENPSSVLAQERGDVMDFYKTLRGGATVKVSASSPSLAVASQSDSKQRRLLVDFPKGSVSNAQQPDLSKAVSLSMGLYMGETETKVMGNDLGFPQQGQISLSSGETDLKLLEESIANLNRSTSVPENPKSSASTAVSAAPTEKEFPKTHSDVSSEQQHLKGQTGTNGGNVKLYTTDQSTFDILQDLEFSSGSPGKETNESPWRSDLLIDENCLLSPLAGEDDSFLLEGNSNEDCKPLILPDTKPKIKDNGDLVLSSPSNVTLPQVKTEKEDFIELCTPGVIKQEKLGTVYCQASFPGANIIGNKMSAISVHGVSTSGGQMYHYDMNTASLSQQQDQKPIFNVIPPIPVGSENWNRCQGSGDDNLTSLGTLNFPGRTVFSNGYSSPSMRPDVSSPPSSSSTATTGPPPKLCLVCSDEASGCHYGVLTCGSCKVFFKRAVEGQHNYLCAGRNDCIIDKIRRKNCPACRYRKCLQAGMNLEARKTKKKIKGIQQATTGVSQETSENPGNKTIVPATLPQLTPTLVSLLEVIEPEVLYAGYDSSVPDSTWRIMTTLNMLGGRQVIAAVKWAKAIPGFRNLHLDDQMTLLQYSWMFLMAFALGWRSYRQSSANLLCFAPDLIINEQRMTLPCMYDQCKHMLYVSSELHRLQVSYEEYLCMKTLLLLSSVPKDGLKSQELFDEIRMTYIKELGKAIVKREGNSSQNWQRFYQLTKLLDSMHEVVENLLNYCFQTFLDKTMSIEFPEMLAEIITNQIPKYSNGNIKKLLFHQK

Structure (SMILES)	Potency [1]	Potency [2]	Potency [3]	Potency [4]	Potency [5]	outcome [6]	outcome [7]	Potency [8]	outcome [9]	outcome [10]	outcome [11]	outcome [12]	Potency [13]	outcome [14]	Potency [15]	Potency [16]	Potency [17]	outcome [18]
c1ccc(CNCc2ccccc2)cc1	inactive	inactive	inactive	inactive	inactive	inactive	inactive	inactive	inactive	inactive	inactive	inactive	inactive	inactive	inactive	inactive		
O=C(CC(=O)c1ccccc1)c1ccccc1	inactive	11.7 µM (active)	inactive	inactive	36.9 µM (active)	inactive	inactive	inactive	inactive	inactive	inactive	inactive	inactive	inactive	inactive	inactive	inactive	
CC(=O)O[C@H]1C[C@@H]2CC[C@@H]3[C@H](CC[C@@]4(C)[C@H]3C[C@H]([N+]3(C)CCCCC3)[C@@H]4OC(C)=O)[C@@]2(C)C[C@@H]1N1CCCCC1	inactive	inactive	inactive	inactive	inactive	inactive	inactive	inactive	inactive	inactive	inactive	inactive	inactive	inactive	inactive			inactive
